Screening data as filed in PubChem BioAssay.
Rows were chosen to be rich in hits. Some 3.2% of all compounds tested hit in one or more screens of this group.
PLK1 PBD inh: PLK1 (human) polo-box domain binding inhibition | Potency, µM, actives largely listed as inhibitors | actives 2.8% (n = 360,000) | P53350 | Plk1 PBD binding of FITC phosphopeptide, fluorescence polarization; also: series mostly up to about 57 µM; nearly all actives have a fitted effect of over 65% in size
GALK inhibitor: inhibitors of human galactokinase; P51570; Purified GALK, Kinase-Glo residual ATP luminescence; Potency, µM (highest dose often 57.5 µM), actives largely listed as inhibitors; actives 0.007% (n = 270,000); AID 1868
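Galactose (100 uM) and ATP (35 uM) were turned over by 5 nM GALK for 1 h at RT. Kinase-Glo Plus then converted the remaining ATP into a luminescent signal.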
Coupling enz: counter-screen for Giardia aldolase inhibitors: coupling enzyme system | coupling enzyme system counterscreen, AmpLite Red fluorescence | activity change, negative = inhibition, % at 58.2 µM, hits read low | actives 0.67% (n = 290,000); in the data active = activity change below about -30%
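Counterscreen lacking aldolase: glyceraldehyde-3-phosphate coupling-enzyme reagent preincubated 10 min at RT with compound (at 57.5 uM final), then substrate/coupling system with AmpLite Red added; fluorescence read at 525/598 nm after 20 min RT.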
USP2a inh: inhibitors of human ubiquitin-specific protease USP2a; O75604; USP2 core, Ub-CHOP2 coupled fluorogenic reporter, 485/531; Potency, µM (top dose mostly 38.3 µM), usual class: inhibitors; actives 0.01% (n = 330,000); AID 463254
Target sequence (O75604 whole entry, looked up): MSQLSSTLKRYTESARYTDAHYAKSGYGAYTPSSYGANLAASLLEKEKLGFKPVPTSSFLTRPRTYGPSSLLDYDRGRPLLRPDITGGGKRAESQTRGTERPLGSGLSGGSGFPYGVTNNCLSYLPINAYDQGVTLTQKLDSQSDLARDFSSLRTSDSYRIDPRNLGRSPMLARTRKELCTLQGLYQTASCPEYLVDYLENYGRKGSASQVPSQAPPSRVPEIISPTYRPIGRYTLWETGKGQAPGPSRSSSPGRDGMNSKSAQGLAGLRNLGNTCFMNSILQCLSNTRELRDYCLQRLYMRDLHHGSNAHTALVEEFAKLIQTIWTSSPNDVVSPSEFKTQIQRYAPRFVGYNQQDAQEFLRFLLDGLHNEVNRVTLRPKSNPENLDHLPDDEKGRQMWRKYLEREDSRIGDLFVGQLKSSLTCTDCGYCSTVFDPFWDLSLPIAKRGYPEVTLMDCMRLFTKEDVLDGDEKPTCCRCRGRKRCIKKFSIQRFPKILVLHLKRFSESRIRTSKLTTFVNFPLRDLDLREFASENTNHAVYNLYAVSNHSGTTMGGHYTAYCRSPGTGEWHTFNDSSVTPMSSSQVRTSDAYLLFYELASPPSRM
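Cell-free coupled assay: 10nM USP2 core preincubated 30min RT with compound in Tris-HCl pH 8.0/CaCl2/CHAPS buffer, then 25nM Ub-CHOP2 and 25nM reporter substrate; fluorescence (Ex 485/Em 531) read after 60min RT, normalized to NEM inhibition, concentration-response curves fitted.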
USP1-UAF1 inh: inhibitors of human USP1/UAF1 deubiquitinase; O94782; recombinant USP1/UAF1, Ub-Rhodamine cleavage fluorescence; Potency, µM (top dose mostly 57.1 µM), hits mostly inhibitors; actives 0.23% (n = 390,000); also: nearly all actives have a fitted effect of over 60% in size
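USP1/UAF1 complex at 1 nM was preincubated with compound for 15 min at room temperature, then Ub-Rho substrate (150nM final) was added. Fluorescence (480/540 nm) was read kinetically, 6 reads every 60 seconds.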
VDR inh: inhibitors of human vitamin D receptor | VDR-SRC2-3 peptide fluorescence polarization, 2 h | Potency, µM, usual class: inhibitors | actives 0.93% (n = 400,000) | AID 504847
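Inhibition of the VDR/SRC2-3 peptide interaction is quantified by fluorescence polarization. Compounds (23 nl, pintool) incubate with the reagents for 2 hours at ambient room temperature.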
Of the large screens only hits and unclear results are named; the others gave an inactive call. Unless noted, calls follow the shape of the dose curve; as a rule, active = well fitted curve in the direction sought with a large enough effect; inconclusive = small, poorly fitted or top-dose-only effect, or another doubt; inactive = no such curve, though single readings can be large; an effect the other way counts as inactive or inconclusive.

Cc1ccc(-c2nc3c4ccccc4n(CC(=O)NCc4ccc(F)cc4)c(=O)n3n2)cc1	none (no result: PLK1 PBD inh, GALK inhibitor, Coupling enz, USP2a inh)
O=C(CN1CCCC1)Nc1ccc(Cl)cc1C(F)(F)F	PLK1 PBD inh 23.8µM
CC(C)C(=O)c1cn(CC(=O)NCc2ccc3c(c2)OCO3)c2ccccc12	PLK1 PBD inh 23.8µM
COc1ccc(O)c(/C=N/c2sc(C)c(C)c2C#N)c1	PLK1 PBD inh 30µM
Cc1cc(C)c(NC(=O)COC(=O)Cc2ccsc2)c(C)c1	PLK1 PBD inh 27µM
O=C(Cc1cccs1)Nc1nnc(Cc2ccccc2)s1	PLK1 PBD inh 27µM
COc1ccccc1/C=C/c1nc(S(=O)(=O)c2ccccc2)c(NCCN(C)C)o1	PLK1 PBD inh 29.9µM, VDR inh inconclusive
Cc1cc(=O)n2nc(-c3ccccc3)sc2c1C#N	PLK1 PBD inh 21µM, VDR inh inconclusive
COc1ccc(O)c(-c2cc(-c3cccs3)[nH]n2)c1	PLK1 PBD inh inconclusive
CCOC(=O)c1cnn(-c2ccccc2)c1NC(=O)c1ccccc1	none
COc1ccc(Cl)cc1Nc1nc(Cl)nc(NCCO)n1	none (no result: GALK inhibitor, Coupling enz, USP2a inh, VDR inh)
O=C(O)c1cc(Cl)c2ccccc2c1O	none
Cc1ccccc1OCC(=O)NCC(=O)N/N=C/c1cccc([N+](=O)[O-])c1	none (no result: PLK1 PBD inh, USP1-UAF1 inh, VDR inh)
Cc1ccc2c(c1)C(=O)C(=O)N2CC1COc2ccccc2O1 (stereo unspecified)	PLK1 PBD inh inconclusive, VDR inh 71µM
Cc1ccc(Nc2c([N+](=O)[O-])ccc3nonc23)c(C)c1	none
c1ccc2c(c1)[nH]c1c(N3CCOCC3)ncnc12	none
CC(=O)c1ccc(NC(=O)Cn2c(=O)nc(-c3ccccc3)c3cc(Cl)ccc32)cc1	none (no result: PLK1 PBD inh, GALK inhibitor, Coupling enz, USP2a inh)
Cc1ccc(-c2cc(NC(=O)CCl)n(-c3ccccc3)n2)cc1	PLK1 PBD inh 27µM, VDR inh inconclusive
c1ccc(CSc2ccc3nnc(-c4ccccn4)n3n2)cc1	none
CCOC(=O)c1c(NC(=O)/C=C/C(=O)O)sc(C)c1-c1ccc(F)cc1	VDR inh 22.4µM
CC(C)N(C(=O)[C@H]1C[C@H](CC(=O)NC(C)(C)C)C(=O)N2CCc3c([nH]c4cc(-c5ccco5)ccc34)[C@]12C)C(C)C	PLK1 PBD inh 21µM, USP1-UAF1 inh inconclusive, VDR inh inconclusive (no result: GALK inhibitor, Coupling enz)
Cc1ccc(NC(=O)c2cnccn2)cc1S(=O)(=O)N(C)C	none
CCOC(=O)c1c(-c2ccccc2)csc1NC(=O)COc1ccc2c(C)cc(=O)oc2c1	PLK1 PBD inh 27µM
O=C(O)C1Nc2c(C(=O)N3CCOCC3)cccc2C2C=CCC12 (stereo unspecified)	PLK1 PBD inh 11.9µM, Coupling enz -33.7, USP1-UAF1 inh inconclusive, VDR inh inconclusive
CCOC(=O)C(=CNc1ccc(O)c(C(=O)OC)c1)C(=O)OCC	none (no result: GALK inhibitor, Coupling enz, USP2a inh)
CC(=O)Nc1cnc(NC(=O)c2cccc(F)c2)cc1C	none
O=C(CSc1nccn1-c1ccccc1)c1ccc(Cl)cc1	none
CCc1ccc(-n2cccc2/C=C2/C(=N)N3C(=NC2=O)SN=C3S(C)(=O)=O)cc1	PLK1 PBD inh 13.4µM, USP1-UAF1 inh inconclusive, VDR inh inconclusive
O=C(CNC1=NCCC1)c1ccc(Cl)cc1	Coupling enz -36
O=C(NCC#CCOCc1ccccc1)c1ccccc1	PLK1 PBD inh 26.7µM (no result: GALK inhibitor)
CCNC(=O)C1CCCN1S(=O)(=O)c1ccc(OC)cc1 (stereo unspecified)	none (no result: USP2a inh)
O=C(Nc1ccc(F)cc1)Nc1nnc(Cc2ccccc2F)s1	PLK1 PBD inh 17µM, VDR inh 71µM
COc1ccc(CNC(=O)C[C@H]2C[C@H](C(=O)N3CCCCC3)[C@@]3(CCc4ccccc4)c4[nH]c5cc(-c6ccco6)ccc5c4CCN3C2=O)cc1OC	PLK1 PBD inh 24µM, VDR inh 89µM (no result: GALK inhibitor, Coupling enz)
O=C(CCNc1ccc(Cc2ccncc2)cc1)c1ccc([N+](=O)[O-])cc1	PLK1 PBD inh inconclusive, VDR inh inconclusive
CCOC(=O)C(Cc1ccccc1)NS(=O)(=O)c1ccc(NC(C)=O)cc1 (stereo unspecified)	none
O=C(c1ccco1)N1CCN(C(=O)c2cc3sccc3n2Cc2ccccc2)CC1	none
